Thrombin data for 40 compounds are collected here from article PMC8159961, “Exploring protein hotspots by optimized fragment pharmacophores” (Nature Communications, 2021).

Unmarked numbers belong to inactive results. How the calls were made is not given here.

The experiment concerns the target thrombin (human, UniProt P00734). The experiment can be described thus: primary screen, binary call; higher = more effect of the substance. Further details: screenings were carried out in duplicate in one independent experiment. The following applies: 200 µM. As for the experimental part: Protease inhibitory assays were performed in transparent microtiter plates in a final volume of 200 µL with the use of chromogenic substrates. The reaction rates in the absence and in the presence of the inhibitor were measured; screenings were carried out in duplicate in one independent experiment and Ki values were determined in triplicate in two independent experiments.
In the case of `c1ccc(Nc2nncs2)cc1`, the Thrombin is 0.

`NCC1(c2ccccc2)CCOCC1`: the Thrombin is 0.

With `O=C(c1ccccc1F)N1CCNCC1`, the Thrombin was 0.

As for `c1ccc2c(N3CCNCC3)ccnc2c1`, the Thrombin is 0.

On to `N#Cc1ccc(C(=O)N2CCOCC2)cc1`, for which the Thrombin is 0.

`Clc1ccc2nnnn2n1`: the Thrombin is 0.

Turning to `CC(=O)c1ccc2c(c1)CCCN2`, the Thrombin was 0.

As to `Nc1ccc(SC(F)F)cc1`, the Thrombin was 0.

Take `O=C1CCN(c2ccccn2)CC1`: the Thrombin was 0.

As for `Oc1ccc(-n2cncn2)cc1`, the Thrombin was 0.

As to `COc1ccccc1C1CCNCC1`, the Thrombin is 0.

For the compound `O=C(c1ccccc1)N1CCC(CO)CC1`, the Thrombin was 0.

Turning to `Oc1ccc(C2CCNCC2)cc1`, the Thrombin was 0.

Consider `CC1(C)OC(=O)c2cc(Br)c(O)cc2O1`, for which the Thrombin was 0.

`Cc1ccc(C)n1Cc1ccccc1Cl`: the Thrombin is 0.

Take `Fc1ccc2c(C3CCNCC3)c[nH]c2c1`: the Thrombin was 0.

As to `O=C1CC(CSc2ccc(Cl)cc2)=NN1`, the Thrombin is 0.

For the compound `CCN(CC)c1cccc(C)c1`, the Thrombin was 0.

For the compound `Cc1cc(N)no1`, the Thrombin is 0.

Turning to `N#CC1CCS(=O)(=O)C1` (stereo not shown), the Thrombin was 0.

For `CCc1ccc(NC2=NCCCS2)cc1`, the Thrombin is 0.

With `CCCN1C(=O)CC(=O)NC1=S`, the Thrombin is 0.

With `Cc1nc(-c2ccccc2)cs1`, the Thrombin was 0.

On to `CS(=O)(=O)Nc1ccc(C(=O)O)cc1`, for which the Thrombin was 0.

Turning to `c1ccc2sc(N3CCNCC3)nc2c1`, the Thrombin is 0.

Turning to `NC1CCc2ccccc21` (stereo not shown), the Thrombin is 0.

On to `O=C(O)C1CCCN(C(=O)N2CCCC2)C1` (stereo not shown), for which the Thrombin is 0.

Regarding `N#CCCN1CCc2ccccc21`, the Thrombin is 0.

For `Cc1cc(-c2ccccc2)n[nH]1`, the Thrombin was 0.

As to `c1ccc(-c2ccncc2)cc1`, the Thrombin was 0.

For `CCn1cnc2ccccc21`, the Thrombin was 0.

For the compound `C1=C[C@H]2O[C@@H]1c1ccccc12`, the Thrombin was 0.

With `O=C1CCCc2occc21`, the Thrombin is 0.

Regarding `Oc1cnc(-c2ccccc2)nc1`, the Thrombin is 0.

On to `CC(=O)c1sc(-c2ccc(O)cc2)nc1C`, for which the Thrombin was 1 (active).

As for `c1ccc2oc(C3CCCNC3)nc2c1` (stereo not shown), the Thrombin was 0.

Take `O=C(CN1CCNCC1)c1ccccc1`: the Thrombin was 0.

With `O=c1ccc2c([nH]1)CCCC2`, the Thrombin was 0.

Regarding `Cn1nc(C(F)(F)F)cc1O`, the Thrombin was 0.

As to `O=C1CNCCN1c1ccccc1`, the Thrombin was 0.
